In the supplement of paper PMC4723716:
The full ranking holds about 3,600 compounds; the median of “viability index relative to DMSO control” is about 0.81, and the lowest 2% start at about 0.13. This is one part of a sample in which the lowest values are shown more often than they occur.
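Also: Saponin-lysis sexual stage assay in serum-free medium: MitoTracker Red CMXRos staining plus saponin, high-content imaging, particle count per well divided by plate mean of DMSO wells.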

The molecules below were run on Plasmodium falciparum NF54 stage V gametocytes (assay: viability index relative to DMSO control (fraction); higher = less gametocyte killing). Settings: 1.25 µM, incubation time: 72 h.
With `COc1ccc(CC2NCC(O)C2OC(C)=O)cc1` (stereo not given) the viability index was 0. `Cc1c2ccccc2c(C)c2ccccc12` was tested, and the viability index was 1.04. Work on `CC(C)NC(=O)c1cn(Cc2ccccc2)cc(C(=O)NCCc2nc3ccccc3[nH]2)c1=O` yielded a viability index of 0.942. With `NC(=O)CN1CC(O)CC1=O` (stereo not given) the viability index was 0.0308. Molecule `Cc1ccc(-n2c(C)c(C(=O)c3ccccc3)c3cc(O)ccc32)cc1` has a viability index of 1.24. `N#CC1=C(N)Oc2c(c(=O)oc3ccccc23)C1c1ccoc1` (stereo not given) gave a viability index of 1.08. `C=CC1CN2CCC1CC2C(OC(=O)c1ccco1)c1ccnc2ccccc12` (stereo not given) showed a viability index of 0.46. Molecule `OC1(c2ccc(Cl)c(C(F)(F)F)c2)CCN(CCOC2c3ccccc3CSc3ccc(Cl)cc32)CC1` (stereo not given) has a viability index of 0.589. With `C=CC1CN2CCC1C(C(O)c1ccnc3ccc(OC)cc13)C2` (stereo not given) the viability index was 0.411. Work on `CN1CCN(c2ccc(NC(=O)Oc3ccccc3)cc2)CC1` yielded a viability index of 0.798. `O=C(Cn1c2ccccc2c(=O)c2ccccc21)Nc1ccc(Cl)cc1C(=O)c1ccccc1` showed a viability index of 0.781. In the case of `CC(C)N1CC=C(c2c[nH]c3ccccc23)CC1`, the viability index is reported as 0.887. `Oc1ccccc1C=Nc1ccccc1[Te]c1ccccc1N=Cc1ccccc1O` showed a viability index of 0.0513. Molecule `O=c1cccc2n1CC1CC2CN(Cc2cccc(O)c2)C1` (stereo not given) has a viability index of 0.898. `COc1ccc(-c2ccc(C=C3C(=O)NC(=S)NC3=O)o2)cc1Cl` showed a viability index of 0.866.
